{"source": "the supplement of paper PMC8728848", "assay_in_all_cases": "glycan array binding signal (z-score within array); higher = stronger binding", "details_in_all_cases": "glycan notation: IUPAC condensed, linker removed", "key": {"[1]": {"molecular_target": "GlcNAc(b1-2)[GlcNAc(b1-4)]Man(a1-3)[GlcNAc(b1-4)][GlcNAc(b1-2)[GlcNAc(b1-6)]Man(a1-6)]Man(b1-4)GlcNAc(b1-4)[Fuc(a1-6)]GlcNAc", "procedure,_shortened": "(§1)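 The binding signal is a Z-score computed within each array and averaged over linkers. Arrays of the same protein sequence at different concentrations or buffers were also averaged together. Data originate from 3228 arrays in the Consortium for Functional Glycomics database, kept only where the protein sequence was available.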"}, "[2]": {"molecular_target": "GlcNAc(b1-3)Gal(b1-4)GlcNAc(b1-2)Man(a1-3)[GlcNAc(b1-3)Gal(b1-4)GlcNAc(b1-2)Man(a1-6)]Man(b1-4)GlcNAc(b1-4)GlcNAc", "procedure,_shortened": "as §1"}, "[3]": {"molecular_target": "GlcNAc(b1-3)Gal(b1-4)GlcNAc(b1-3)Gal(b1-4)GlcNAc(b1-2)[GlcNAc(b1-3)Gal(b1-4)GlcNAc(b1-3)Gal(b1-4)GlcNAc(b1-6)]Man(a1-6)[GlcNAc(b1-3)Gal(b1-4)GlcNAc(b1-3)Gal(b1-4)GlcNAc(b1-2)Man(a1-3)]Man(b1-4)GlcNAc(b1-4)[Fuc(a1-6)]GlcNAc", "procedure,_shortened": "as §1"}, "[4]": {"molecular_target": "Man(a1-2)Man(a1-2)Man(a1-6)[Man(a1-3)]Man", "procedure,_shortened": "as §1"}, "[5]": {"molecular_target": "Man(a1-2)Man(a1-3)[Man(a1-2)Man(a1-6)]Man(a1-6)[Man(a1-2)Man(a1-2)Man(a1-3)]Man", "procedure,_shortened": "as §1"}, "[6]": {"molecular_target": "Man(a1-2)Man(a1-3)[Man(a1-6)]Man(a1-6)[Man(a1-2)Man(a1-3)]Man(b1-4)GlcNAc(b1-4)GlcNAc", "procedure,_shortened": "as §1"}, "[7]": {"molecular_target": "Man(a1-2)Man(a1-6)[Man(a1-3)]Man(a1-6)[Man(a1-2)Man(a1-2)Man(a1-3)]Man(b1-4)GlcNAc(b1-4)GlcNAc", "procedure,_shortened": "as §1"}, "[8]": {"molecular_target": "Neu5Ac(a2-3)Gal", "procedure,_shortened": "as §1"}, "[9]": {"molecular_target": "Neu5Ac(a2-3)Gal(b1-3)GlcNAc(b1-3)GalNAc", "procedure,_shortened": "as §1"}, "[10]": {"molecular_target": "Neu5Ac(a2-3)Gal(b1-3)[Fuc(a1-4)]GlcNAc(b1-3)Gal(b1-4)[Fuc(a1-3)]GlcNAc", "procedure,_shortened": "as §1"}, "[11]": {"molecular_target": "Neu5Ac(a2-3)Gal(b1-4)GlcNAc(b1-2)[Neu5Ac(a2-3)Gal(b1-4)GlcNAc(b1-6)]Man(a1-6)[Neu5Ac(a2-3)Gal(b1-4)GlcNAc(b1-2)Man(a1-3)][GlcNAc(b1-4)]Man(b1-4)GlcNAc(b1-4)GlcNAc", "procedure,_shortened": "as §1"}, "[12]": {"molecular_target": "Neu5Ac(a2-3)Gal(b1-4)[Fuc(a1-3)]GlcNAc(b1-3)GalNAc", "procedure,_shortened": "as §1"}, "[13]": {"molecular_target": "Neu5Ac(a2-8)Neu5Ac(a2-3)Gal(b1-3)GalNAc(b1-4)[Neu5Ac(a2-3)]Gal(b1-4)Glc", "procedure,_shortened": "as §1"}, "[14]": {"molecular_target": "Neu5Ac(b2-6)Gal(b1-4)GlcNAc", "procedure,_shortened": "as §1"}, "[15]": {"molecular_target": "Neu5Gc(a2-8)Neu5Ac(a2-3)Gal(b1-4)GlcNAc", "procedure,_shortened": "as §1"}, "[16]": {"molecular_target": "Neu5Gc(a2-8)Neu5Gc(a2-6)Gal(b1-4)GlcNAc", "procedure,_shortened": "as §1"}}, "note": "About 410 targets per protein were measured; listed, in parts, are those with the strongest signals and a random draw of the rest."}
{"binder": "Cohesin-hLangerin (Homo sapiens) (protein) LDDLDAVRIKVDTVNAKPGDTVRIPVRFSGIPSKGIANCDFVYSYDPNVLEIIEIEPGDIIVDPNPDKSFDTAVYPDRKIIVFLFAEDSGTGAYAITKDGVFATIVAKVKEGAPNGLSVIKFVEVGGFANNDLVEQKTQFFDGGANVGDTTEPATPTTPVTTPTTTDDLDAASYPRFMGTISDVKTNVQLLKGRVDNISTLDSEIKKNSDGMEAAGVQIQMVNESLGYVRSQFLKLKTSVEKANAQIQILTRSWEEVSTLNAQIPELKSDLEKASALNTKIRALQGSLENMSKLLKRQNDILQVVSQGWKYFKGNFYYFSLIPKTWYSAEQFCVSRNSHLTSVTSESEQEFLYKTAGGLIYWIGLTKAGMEGDWSWVDDTPFNKVQSARFWIPGEPNNAGNNEHCGNIKAPSLQAWNDAPCDKTFLFICKRPYVPSEPHHHHHH", "values": [{"measurement": "glycan array binding signal (z-score)", "setting": "[1]", "value": -0.2}, {"measurement": "glycan array binding signal (z-score)", "setting": "[2]", "value": -0.336}, {"measurement": "glycan array binding signal (z-score)", "setting": "[3]", "value": 4.94}, {"measurement": "glycan array binding signal (z-score)", "setting": "[4]", "value": 5.38}, {"measurement": "glycan array binding signal (z-score)", "setting": "[5]", "value": 6.69}, {"measurement": "glycan array binding signal (z-score)", "setting": "[6]", "value": -0.429}, {"measurement": "glycan array binding signal (z-score)", "setting": "[7]", "value": 6.34}, {"measurement": "glycan array binding signal (z-score)", "setting": "[8]", "value": -0.391}, {"measurement": "glycan array binding signal (z-score)", "setting": "[9]", "value": -0.31}, {"measurement": "glycan array binding signal (z-score)", "setting": "[10]", "value": 3.62}, {"measurement": "glycan array binding signal (z-score)", "setting": "[11]", "value": -0.447}, {"measurement": "glycan array binding signal (z-score)", "setting": "[12]", "value": 0.356}, {"measurement": "glycan array binding signal (z-score)", "setting": "[13]", "value": -0.417}, {"measurement": "glycan array binding signal (z-score)", "setting": "[14]", "value": -0.412}, {"measurement": "glycan array binding signal (z-score)", "setting": "[15]", "value": -0.431}, {"measurement": "glycan array binding signal (z-score)", "setting": "[16]", "value": -0.412}]}
